Experimental findings from PubChem BioAssay (Tox21) are described below.

Assay [1] is described as follows: qHTS assay for small molecule agonists of the p53 signaling pathway (AID 651631; calls by dose curve; note: nearly all actives have a fitted effect of over 15% in size). The procedure, abridged: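 Quantitative high-throughput format: 4,000 p53RE-bla HCT-116 cells/well, 5 h pre-incubation, 16 h compound exposure at 37 °C, 2 h room-temperature substrate step, fluorescence intensity measured.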
Assay [2] in a line: qHTS assay for small molecules that induce genotoxicity in human embryonic kidney cells expressing luciferase-tagged ATAD5 (AID 651632). Note: nearly all actives have a fitted effect of over 15% in size. The procedure, abridged:
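Cells were seeded at 2,000 per well, dosed with compound, and incubated 16 hr at 37C in 5% CO2. Luciferase activity was then quantified after a 30 min room-temperature incubation with Amplite.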
(In general: Quantitative high-throughput screening tests each substance at several concentrations.)

A short description of assay [3]: qHTS assay for small molecule agonists of the p53 signaling pathway - cell viability (AID 651633; calls by dose curve;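 note: p53RE-bla HCT reporter cells with a stable beta-lactamase p53 reporter; nearly all actives have a fitted effect of over 30% in size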). In a few lines:
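p53RE-bla cells, seeded at 4,000 per well and rested 5 h at 37 C/5% CO2, received compounds in DMSO for 16 h at 37 C. CellTiter-Glo was then added, and luminescence was read after 30 min at room temperature to gauge cytotoxicity.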

A short description of assay [4]: qHTS assay for small molecules that induce genotoxicity in human embryonic kidney cells expressing luciferase-tagged ATAD5 - cell viability (AID 651634; calls by dose curve; note: nearly all actives have a fitted effect of over 25% in size). The procedure, abridged: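 Cells (HEK293T, luciferase-tagged ATAD5) are seeded at 2,000 per well, dosed with compound or DMSO vehicle, and incubated 15.5 hr at 37C and 5% CO2. CellTiter-Fluor is added for 30 min before fluorescence is measured.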

The nature of assay [5]: qHTS assay for small molecule disruptors of the mitochondrial membrane potential - cell viability (AID 720634; calls by dose curve;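 note: human HepG2 liver cancer cells; nearly all actives have a fitted effect of over 20% in size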). The procedure, abridged: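 Cytotoxicity was measured by ATP quantitation in HepG2 wells that had first been treated with compound for 1 hr and stained with m-MPI dye; CellTiter-Glo incubation was 30 min at room temperature.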
Assay [6] can be described thus: qHTS assay for small molecule disruptors of the mitochondrial membrane potential (AID 720635). In a few lines: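 HepG2 cells (2,000/well) attached overnight at 37C, then took compound for 1 hr at 37C, 5% CO2. Mito-MPS dye was added for 30 min; fluorescence was read at 490/535 nm (monomers) and 540/590 nm (aggregates).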
Assay [7] can be described thus: qHTS assay to test for compound auto fluorescence at 535 nm (green) in HepG2 cells (AID 720675).
A short description of assay [8]: qHTS assay to test for compound auto fluorescence at 460 nm (blue) in HEK293 cells (AID 720678). The procedure, abridged:
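HEK293 cells (2,000 per well, medium with 10% dialyzed FBS) attached for 4-5 hr at 37C, then received compound and stood overnight at 37C, 5% CO2. Blue fluorescence was read at Ex/Em 405/460 nm and expressed relative to triamterene.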

Assay [9] is described as follows: qHTS assay to test for compound auto fluorescence at 590 nm (red) in HEK293 cells (AID 720679). In a few lines:
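HEK293 cells (2,000/well, medium with 10% dialyzed FBS) attached for 4-5 hr at 37C, received 23 nL compound and were incubated overnight at 37C, 5% CO2. Red fluorescence was then read at 540/590nm Ex/Em, referenced to Rose Bengal sodium.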

The nature of assay [10]: qHTS assay to test for compound auto fluorescence at 535 nm (green) in HEK293 cells (AID 720680).
Assay [11] in a line: qHTS assay to test for compound auto fluorescence at 460 nm (blue) in HEK293 cell free culture (AID 720681). In a few lines: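 Test compounds were pinned into cell-free culture medium (DMEM with 10% FBS) and fluorescence was read directly at Ex/Em 405/460 nm. Signals were expressed as fluorescence equivalents of triamterene, with DMSO vehicle as control.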
Assay [12] in a line: qHTS assay to test for compound auto fluorescence at 535 nm (green) in HEK293 cell free culture (AID 720682). The procedure, abridged: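 Measurement is a direct plate read of green fluorescence (485 nm in, 535 nm out) after compound addition to serum-supplemented DMEM lacking cells, with fluorescein used to express intensities.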
The nature of assay [13]: qHTS assay to test for compound auto fluorescence at 590 nm (red) in HepG2 cell free culture (AID 720684). The procedure, abridged:
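Readout: intrinsic compound fluorescence at 590 nm emission after 540 nm excitation, scaled to Rose Bengal sodium. Matrix was cell-free MEM with 10% FBS; DMSO vehicle wells served as control.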

Assay [14] is described as follows: qHTS assay to test for compound auto fluorescence at 535 nm (green) in HepG2 cell free culture (AID 720686).
The nature of assay [15]: qHTS assay to test for compound auto fluorescence at 460 nm (blue) in HepG2 cells (AID 720687). In a few lines:
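Cells (2,000/well in MEM with 10% FBS) attached overnight at 37 C, then were exposed to compound or DMSO for 1 hr at 37 C, 5% CO2. Fluorescence read at Ex/Em 405/460 nm, expressed as triamterene-equivalent signal.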

The target of assay [16] is Glucocorticoid receptor (Homo sapiens) (UniProt P04150). Put plainly: qHTS assay to identify small molecule agonists of the glucocorticoid receptor (GR) signaling pathway (AID 720691; active = well fitted activation curve with a large enough effect in the signal ratio in the repeat runs, not every such curve was filed as active; inconclusive = weak or mixed curves, or effect the other way; inactive = no such curve, though single readings can be large or run the other way; the % refers to the signal ratio; note: potency is the fitted concentration of half-maximal effect). The following applies: GR-bla HeLa, beta-lactamase reporter ratio, 18 h; activation: at 62.4 µM (top of the series) unless noted. The procedure, abridged: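 Steps: seed GR-bla HeLa cells, incubate 4 h at 37 C/5% CO2; pin-transfer DMSO-dissolved compounds; incubate 18 h at 37 C; add LiveBLAzer B/G FRET substrate; after 2 h at room temperature, measure fluorescence.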

Assay [17] is described as follows: qHTS assay to test for compound auto fluorescence at 590 nm (red) in HepG2 cells (AID 720674). In a few lines:
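Intrinsic compound fluorescence in the red window (Ex/Em 540/590 nm) is measured in attached HepG2 cells exposed for 1 hr, DMSO vehicle as baseline, benchmarked to Rose Bengal sodium.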

The nature of assay [18]: qHTS assay to test for compound auto fluorescence at 590 nm (red) in HEK293 cell free culture (AID 720683). In a few lines: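 Tox21 10K library compounds were pinned into cell-free DMEM with 10% FBS and fluorescence was read at excitation 540 nm. Activity is expressed as Rose Bengal sodium equivalency.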
A short description of assay [19]: qHTS assay to test for compound auto fluorescence at 460 nm (blue) in HepG2 cell free culture (AID 720685). In a few lines: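 Cell-free plates of MEM plus 10% FBS received 23 nL compound or DMSO vehicle; blue-channel (405/460 nm) intensity scored against triamterene as reference fluorophore.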
In assay [20] the target is Glucocorticoid receptor (Homo sapiens) (UniProt P04150). Put plainly: qHTS assay to identify small molecule antagonists of the glucocorticoid receptor (GR) signaling pathway (AID 720692; active = well fitted inhibition curve with a large enough effect in the signal ratio in the repeat runs, not every such curve was filed as active; inconclusive = weak or mixed curves, or effect the other way; inactive = no such curve, though single readings can be large or run the other way; the % refers to the signal ratio). The procedure, abridged: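 Antagonism was scored as loss of dexamethasone-driven (5 nM final) reporter signal in HeLa cells bearing a glucocorticoid response element–beta-lactamase construct, after 18 h compound exposure at 37 C and 2 h FRET substrate loading.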

Values without a mark were called inactive. Activity calls are given as the source filed them. Unless noted, calls come from the whole dose curve; as a rule, active = well fitted curve in the direction sought with a large enough effect in the repeat runs; inconclusive = weak or mixed curves; inactive = no such curve, though single readings can be large; an effect the other way counts as inactive or inconclusive.
% is set by controls: 0 for no effect and ±100 for the full control effect.

Sequence of Glucocorticoid receptor (Homo sapiens) (P04150 whole entry, looked up): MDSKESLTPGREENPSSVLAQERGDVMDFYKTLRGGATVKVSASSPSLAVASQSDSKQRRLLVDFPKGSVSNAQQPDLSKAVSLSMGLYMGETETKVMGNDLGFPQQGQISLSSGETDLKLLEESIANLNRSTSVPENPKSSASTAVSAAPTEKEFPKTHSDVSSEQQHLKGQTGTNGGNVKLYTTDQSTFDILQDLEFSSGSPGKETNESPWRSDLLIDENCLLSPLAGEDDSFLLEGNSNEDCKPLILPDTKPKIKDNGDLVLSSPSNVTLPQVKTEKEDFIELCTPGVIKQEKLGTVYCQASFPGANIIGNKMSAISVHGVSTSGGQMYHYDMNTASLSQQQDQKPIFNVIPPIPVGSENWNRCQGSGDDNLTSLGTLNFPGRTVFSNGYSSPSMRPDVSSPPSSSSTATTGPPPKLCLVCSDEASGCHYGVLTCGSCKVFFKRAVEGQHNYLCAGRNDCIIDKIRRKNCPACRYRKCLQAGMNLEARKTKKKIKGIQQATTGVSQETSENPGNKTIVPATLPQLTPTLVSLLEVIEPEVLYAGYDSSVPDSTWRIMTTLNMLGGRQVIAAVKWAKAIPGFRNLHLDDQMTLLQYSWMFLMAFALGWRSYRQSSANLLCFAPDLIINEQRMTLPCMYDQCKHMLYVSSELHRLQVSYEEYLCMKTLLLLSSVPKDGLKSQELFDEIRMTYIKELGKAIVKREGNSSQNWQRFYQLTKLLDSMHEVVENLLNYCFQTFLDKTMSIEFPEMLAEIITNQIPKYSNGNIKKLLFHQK

Regarding `CNC(=O)CN(CCN(CCN(CC(=O)[O-])CC(=O)NC)CC(=O)[O-])CC(=O)[O-].O.[Gd+3]`, the Potency entry in [1], in [2], in assay [3], in [4], in assay [5] and in [6] was “inactive” throughout. Besides, the Potency entry in [7], in assay [9], in [13], in assay [14] and in assay [16] was “inactive” throughout. Further, the compound was classed as inactive in assay [8], in assay [10], in assay [11], in assay [12] and in [15].

Take `CCCCC(CC)COC(=O)COc1ccc(Cl)cc1Cl` (configuration not stated): the Potency entry in [1], in [2], in assay [3], in [4], in [5] and in assay [6] was “inactive” in each case. The Potency result in [17], in assay [18], in assay [13], in assay [14] and in assay [16] was “inactive” each time. Besides, the result in [8], in assay [10], in [11], in assay [12], in [19] and in [15] was inactive.

Consider `CCCCC(=O)OCC(=O)[C@H]1[C@H](C)C[C@H]2[C@@H]3C[C@H](F)C4=CC(=O)C=C[C@]4(C)[C@@]3(F)[C@@H](O)C[C@@]21C`, for which the Potency entry in assay [1], in assay [2], in [3], in [4], in assay [5] and in [17] was “inactive” throughout. Further, the Potency result in assay [7], in [9], in assay [18], in assay [13] and in [14] was “inactive” each time. For the same compound, the compound was classed as inactive in assay [8], in [10], in assay [11], in assay [12], in assay [19] and in assay [15]. Also, the Potency in assay [16] was 7.6 nM [inconclusive] (active).

As to `O=C(O)CNCC(=O)O`, the activation in assay [1] is -5.9% [at 8.3 µM]; in [2], 0.678% [at 8.08 µM]; in assay [16] it was -1.96% [at 6.9 µM]. Moreover, the activity change, negative = cytotoxicity in assay [3] was 6.66% [at 8.08 µM]; in assay [5], -5.3% [at 8.08 µM]. The activity, negative = cytotoxicity in assay [4] was 24.8% [at 8.08 µM]. The ratio activity, negative = MMP loss in [6] is 15% [at 8.08 µM]. Further, in assay [17], the fluorescence, relative to Rose Bengal is -0.419% [at 3.72 µM]. Moreover, the figures for the fluorescence, % of fluorescein control in [7] and in [14] were -0.0488% [at 3.72 µM] and -0.0374% [at 3.72 µM], respectively. In [8], the fluorescence, % of triamterene was -0.267% [at 3.72 µM]. Moreover, the fluorescence, % of fluorescent control is -0.0175% [at 3.72 µM] in [9], -0.259% [at 3.72 µM] in assay [11], -0.223% [at 3.72 µM] in assay [18] and -0.0767% [at 3.72 µM] in assay [15]. Moreover, the fluorescence, % of fluorescein in [10] was -0.0204% [at 3.72 µM]. Also, the activity change in [12] was -0.144% [at 3.72 µM]. For the same compound, in [13], the fluorescence, % of Rose Bengal is -0.109% [at 3.72 µM].

For `CC(=O)[O][Al][O]C(C)=O`, the Potency result in assay [1], in assay [2], in [3], in assay [4], in [5] and in assay [17] was “inactive” each time. The Potency result in assay [7], in assay [9], in assay [18], in assay [13] and in [14] was “inactive” in each case. The compound was classed as inactive in [8], in assay [10], in [11], in [12], in assay [19] and in assay [15].

Turning to `O=C1c2ccccc2S(=O)(=O)N1CCCCN1CCN(c2ncccn2)CC1`, the Potency result in [1], in [2], in assay [3], in assay [4], in assay [5] and in [6] was “inactive” throughout. The Potency entry in [17], in assay [7], in assay [9], in assay [18], in [13] and in assay [14] was “inactive” each time. In assay [16], the Potency result is “inactive”. The compound was classed as inactive in [8], in [10], in [11], in assay [12], in [19] and in assay [15].

In the case of `CCCCC(CC)COC(=O)CCCCCCCCC(=O)OCC(CC)CCCC` (configuration not stated), the Potency entry in assay [1], in assay [2], in assay [3], in [4], in assay [5] and in assay [6] was “inactive” in each case. Besides, the Potency result in [9], in assay [18], in [13], in [14], in [16] and in assay [20] was “inactive” each time. Further, the outcome in [8], in assay [10], in assay [11], in assay [19] and in assay [15] was inactive.
